# Assay results reported in PubChem BioAssay.
# The source made the active and inactive calls.
# Tests used:
# [1] = compounds binding Alexa647 anti-His antibody – biochemical, small-molecule microarray, 635 nm fluorescence, artefact control for SMM control protein annotation, primary screen (AID 1128); conditions: higher = more signal;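 also: score merges feature fluorescence with signal-to-noise for each printed compound spot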
# [2] = tested on: Human papillomavirus type 1a E7 protein (residues 1-88); test: HPV1a E7 small-molecule binders, primary screen, biochemical, small-molecule microarray, residues 1-88, 635 nm (AID 1129); conditions: small-molecule microarray binding, fluorescence 635 nm; higher = more signal
# [3] = target: Focal adhesion kinase 1 (Homo sapiens) (UniProt Q05397); test: PTK2 protein binding on printed compound slides – biochemical, small-molecule microarray, 635/667 nm fluorescence, BSA, DTT, primary screen (AID 1130); conditions: 635 nm fluorescence, higher = more signal;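 also: composite of spot emission at 667 nm and signal to noise over triplicate slides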
# Sequence of Focal adhesion kinase 1 (Homo sapiens) (Q05397 whole entry, looked up): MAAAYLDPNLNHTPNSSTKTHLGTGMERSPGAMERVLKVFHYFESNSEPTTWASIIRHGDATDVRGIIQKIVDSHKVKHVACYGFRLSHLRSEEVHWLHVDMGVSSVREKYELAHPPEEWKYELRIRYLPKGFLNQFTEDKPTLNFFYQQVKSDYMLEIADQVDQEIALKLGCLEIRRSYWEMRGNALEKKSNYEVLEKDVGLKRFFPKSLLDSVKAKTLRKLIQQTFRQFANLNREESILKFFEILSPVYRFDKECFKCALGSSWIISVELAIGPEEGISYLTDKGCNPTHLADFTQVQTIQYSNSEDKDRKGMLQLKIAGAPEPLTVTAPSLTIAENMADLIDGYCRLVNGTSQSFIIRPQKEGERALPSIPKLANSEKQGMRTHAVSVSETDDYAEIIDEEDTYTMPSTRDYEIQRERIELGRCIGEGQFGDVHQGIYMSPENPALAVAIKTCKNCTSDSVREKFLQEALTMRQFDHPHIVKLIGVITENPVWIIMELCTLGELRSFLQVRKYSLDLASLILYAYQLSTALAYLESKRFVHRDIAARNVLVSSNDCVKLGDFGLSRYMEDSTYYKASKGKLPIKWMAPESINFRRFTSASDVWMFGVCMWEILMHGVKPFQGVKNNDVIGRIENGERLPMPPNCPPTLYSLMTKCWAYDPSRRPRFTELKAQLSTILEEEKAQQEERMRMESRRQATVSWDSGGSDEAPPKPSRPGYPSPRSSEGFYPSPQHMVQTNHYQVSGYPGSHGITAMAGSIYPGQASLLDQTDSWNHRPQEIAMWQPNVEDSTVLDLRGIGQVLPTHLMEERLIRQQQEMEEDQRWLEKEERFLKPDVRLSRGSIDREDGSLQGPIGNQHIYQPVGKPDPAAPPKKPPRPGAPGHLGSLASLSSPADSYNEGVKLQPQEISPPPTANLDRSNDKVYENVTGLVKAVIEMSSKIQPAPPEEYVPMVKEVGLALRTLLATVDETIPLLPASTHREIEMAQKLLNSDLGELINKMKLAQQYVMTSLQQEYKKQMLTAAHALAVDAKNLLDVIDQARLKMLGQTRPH
# [4] = tested on: Fibrinogen (Alexa647-labelled); test: Alexa647-fibrinogen binding to printed small molecules – biochemical, small-molecule microarray, 635/667 nm fluorescence, artefact control for SMM control-protein annotation, profiling panel (AID 1131); conditions: fibrinogen-A647 binding fluorescence, higher = more signal;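 also: z-score merges 667 nm fluorescence with per-spot signal-to-noise over triplicate slides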
# [5] = target: Follistatin (Homo sapiens) (UniProt P19883); test: FST protein binding to printed compounds – biochemical, small-molecule microarray, 635/667 nm fluorescence, primary screen (AID 1132); conditions: 635 nm fluorescence, higher = more signal
# Sequence of Follistatin (Homo sapiens) (P19883 whole entry, looked up): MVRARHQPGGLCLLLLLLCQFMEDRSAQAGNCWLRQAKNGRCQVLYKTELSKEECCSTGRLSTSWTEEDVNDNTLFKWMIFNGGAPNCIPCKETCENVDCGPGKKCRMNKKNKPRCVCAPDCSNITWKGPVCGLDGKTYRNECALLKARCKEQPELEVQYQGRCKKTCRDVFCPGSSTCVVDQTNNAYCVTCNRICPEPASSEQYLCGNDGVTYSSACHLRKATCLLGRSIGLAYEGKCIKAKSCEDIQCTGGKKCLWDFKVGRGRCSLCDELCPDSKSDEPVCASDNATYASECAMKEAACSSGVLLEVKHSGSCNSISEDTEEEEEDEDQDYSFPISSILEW
# [6] = target: Fibroblast growth factor 2 (Homo sapiens) (UniProt P09038); test: basic fibroblast growth factor binding to printed compounds – biochemical, small-molecule microarray, 635/667 nm fluorescence, primary screen (AID 1133); conditions: FGF2, fluorescence 635/667, higher = more signal
# Sequence of Fibroblast growth factor 2 (Homo sapiens) (P09038 whole entry, looked up): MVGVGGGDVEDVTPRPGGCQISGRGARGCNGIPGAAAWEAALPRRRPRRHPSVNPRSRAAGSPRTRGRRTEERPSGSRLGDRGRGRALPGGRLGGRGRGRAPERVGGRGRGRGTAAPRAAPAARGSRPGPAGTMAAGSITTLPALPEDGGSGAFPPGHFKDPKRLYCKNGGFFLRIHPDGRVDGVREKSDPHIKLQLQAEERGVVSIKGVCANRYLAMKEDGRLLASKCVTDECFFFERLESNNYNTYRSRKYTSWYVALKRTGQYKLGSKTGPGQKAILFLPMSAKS
# [7] = JC-1 mitochondrial potential readout, lung cancer cells – cell-based, A549, JC-1 fluorescence, basal, 24 h, 100 nL, profiling panel (AID 1138); conditions: higher = more signal;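 also: A549 lung adenocarcinoma cells under basal conditions with no added stimulus; test concentration not given here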
# Lefty1 = Lefty1 protein binding to printed compounds – biochemical, small-molecule microarray, 635/667 nm fluorescence, primary screen (AID 1139); conditions: fluorescence 635/667, higher = more signal
# [8] = tested on: wheat germ agglutinin (Triticum aestivum), Alexa647-labelled; test: Alexa647-WGA lectin binding to printed small molecules – biochemical, small-molecule microarray, 635/667 nm fluorescence, artefact control for SMM control-protein annotation, profiling panel (AID 1140); conditions: WGA-A647 binding, 635 nm fluorescence, higher = more signal;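 also: score merges 667 nm feature emission with signal to noise over triplicate slides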
# [9] = target: Luciferin 4-monooxygenase (Photinus pyralis) (UniProt P08659); test: inhibition of purified Photinus pyralis luciferase – biochemical, luminescence, purified enzyme, 2006 set, primary screen (AID 1141); conditions: purified firefly luciferase, SteadyGlo luminescence, 30 min; higher = more signal, called active from +8 up or from −8 down;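 also: cell-free assay with purified firefly luciferase at 100 ng per well in PBS; test concentration not given here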
# Sequence of Luciferin 4-monooxygenase (Photinus pyralis) (P08659 whole entry, looked up): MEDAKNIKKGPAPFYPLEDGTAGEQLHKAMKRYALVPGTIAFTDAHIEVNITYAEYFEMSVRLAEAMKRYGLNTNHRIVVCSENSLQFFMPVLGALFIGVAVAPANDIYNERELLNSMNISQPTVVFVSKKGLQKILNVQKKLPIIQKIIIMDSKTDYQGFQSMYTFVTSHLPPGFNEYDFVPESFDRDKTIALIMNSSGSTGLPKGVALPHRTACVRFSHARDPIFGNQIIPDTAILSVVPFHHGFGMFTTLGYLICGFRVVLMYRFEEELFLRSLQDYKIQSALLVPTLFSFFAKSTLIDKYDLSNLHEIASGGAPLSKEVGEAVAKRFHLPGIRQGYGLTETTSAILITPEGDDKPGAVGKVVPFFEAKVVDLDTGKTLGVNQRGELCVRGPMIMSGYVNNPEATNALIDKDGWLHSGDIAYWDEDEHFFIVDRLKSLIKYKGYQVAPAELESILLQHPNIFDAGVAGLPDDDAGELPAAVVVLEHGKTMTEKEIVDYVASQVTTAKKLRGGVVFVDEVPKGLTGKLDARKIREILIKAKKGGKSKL
Structure (SMILES),composite z-score [1],composite z-score [2],composite z-score [3],composite z-score [4],composite z-score [5],composite z-score [6],z-score [7],composite z-score (Lefty1),composite z-score [8],z-score [9]
CO[C@H]1O[C@H](CO)[C@@H](OC(=O)Nc2ccc3c(c2)OCO3)[C@H](OC(=O)Nc2ccc3c(c2)OCO3)[C@@H]1OC(=O)Nc1ccc2c(c1)OCO2,1.67,1.3,0.347,1,0.997,0.366,0.0347,0.484,0.682,-9.67 (active)
COCCOC(=O)N1C(=O)[C@@]2(c3ccccc31)[C@H](c1ccc(O)cc1)N1[C@H](c3ccccc3)[C@H](c3ccccc3)OC(=O)[C@H]1[C@@H]2C(=O)N1CCN(c2ncccn2)CC1,0.682,1.14,0.666,0.244,1.04,1.43,-0.727,0.806,0.026,0.504 (inactive)
CN(C)C(=O)[C@]1(Cc2ccccc2CN=[N+]=[N-])N=C(c2ccc(OCCCO)cc2)O[C@@H]1c1ccccc1,2.24,1.22,0.48,0.947,0.987,0.658,-0.439,0.035,1.02,0.582 (inactive)
O=C1N(CCS(=O)(=O)c2ccccc2)c2ccccc2[C@H]2OC(c3ccc(OCCCO)cc3)=N[C@@]12Cc1ccccc1,2.15,0.936,0.548,0.587,1.54,1.75,1.08,0.476,0.943,-8.53 (active)
C=C[C@H]1C(C(=O)OCC)=CC[C@@H](c2ccccc2)N1S(=O)(=O)c1ccc(C)cc1,1.53,1.22,0.736,0.964,1.2,0.0703,3.33,0.325,0.677,0.26 (inactive)
CO[C@H]1O[C@H](CO)[C@@H](OC(=O)CCc2ccccc2)[C@@H]2OC(=O)[C@@H](Cc3ccccc3)C/C=C/C[C@H](Cc3ccccc3)C(=O)O[C@@H]12,0.623,1.03,0.178,0.28,1.28,1.31,2.11,0.396,0.0856,0.769 (inactive)
COC(=O)[C@@]1(Cc2ccc(F)cc2)[C@H]2c3cc(C(=O)N4CCCC4)n(Cc4ccc(C)c(F)c4F)c3C[C@H]2CN1C(=O)c1ccccc1,1.39,0.821,0.572,0.511,-0.115,-0.132,-0.494,-0.605,0.921,-12.5 (active)
COc1cc2c(cc1O)C(c1ccc(CN3CCCC3)cc1)N(Cc1cc3c(cc1Br)OCO3)CC2 (stereo not given),-0.381,-0.367,0.171,0.516,0.0395,-0.73,1.11,-0.268,0.688,-1.37 (inactive)
[N-]=[N+]=Nc1ccccc1C[C@@]1(C(=O)NCCN2CCOCC2)N=C(c2ccc(OCCCO)cc2)O[C@@H]1c1ccccc1N=[N+]=[N-],2.81,1.24,0.587,0.989,1.2,0.752,-0.381,0.383,0.898,-1.71 (inactive)
C=CC[C@@]1(C(=O)NCCCOC)N=C(c2ccc(OCCCO)cc2)O[C@@H]1c1ccccc1,2.85,1.19,0.166,-0.273,1.3,0.594,0.565,-0.476,0.471,-0.589 (inactive)
C=CCNC(=O)[C@@H]1[C@H]2C(=O)O[C@H](c3ccccc3)[C@H](c3ccccc3)N2[C@H](c2ccccc2OCCO)[C@@]12C(=O)Nc1ccc(C#CCC(C(=O)OC)C(=O)OC)cc12,1.03,1.2,0.978,0.0251,0.67,0.335,-1.44,-0.0767,0.551,-0.238 (inactive)
Cc1ccc(N2C(=O)c3ccccc3[C@@H](C(=O)NCCCN(C)C)[C@@H]2c2ccc(CO)cc2)nc1,2.06,0.232,-0.736,0.442,0.115,-0.189,-0.0107,-0.978,-0.0618,0.775 (inactive)
COc1ccc(C(=O)Nc2ccc(CN3C(=O)[C@]4(O[C@H](CC(=O)N5Cc6ccccc6C[C@H]5CO)[C@@H]([Si](C)(C)c5ccc(OC)cc5)[C@@H]4C)c4ccccc43)cc2)cc1,1.46,1.16,0.353,0.547,1.1,1.35,-0.615,1.08,0.75,-0.379 (inactive)
